Source: PubChem BioAssay
Calls of active or inactive are those of the source.

What was measured:
[1] = system: PRMT1 (protein arginine N-methyltransferase 1); experiment: small molecules binding arginine methyltransferase PRMT1 – biochemical, small-molecule microarray, 635 nm fluorescence, primary screen (AID 1088); settings: higher = more signal;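 further: binding of Prmt1 protein to compounds spotted on small-molecule microarray slides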
[2] = growth effects on S. cerevisiae YJM789 – YJM789 clinical isolate, OD600, 24 h, basal, primary screen (AID 1089); settings: higher = more signal, called active from +8 up or from −8 down;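 further: growth of clinical yeast isolate S. cerevisiae YJM 789 seeded 1000 cells per well; test concentration not given here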
[3] = S. pombe growth modifiers, basal conditions – strain 972, OD600, 24 h, no modulator, primary screen (AID 1090);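 further: basal condition with compound alone and no growth modifier present; test concentration not given here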; settings: S. pombe 972 growth, higher = more signal, called active from +8 up or from −8 down
[4] = budding yeast growth modifiers under rapamycin – strain BY4716, OD600, 96 h, primary screen (AID 1091); further: test concentration not given here; settings: S. cerevisiae BY4716 + rapamycin, higher = more signal, called active from +8 up or from −8 down
[5] = molecular target: Torsin-1A-interacting protein 2 (Homo sapiens) (UniProt Q8NFQ8); experiment: small molecules binding lysate-expressed LULL1 – cell lysate, human LULL1 lysate, 635/667 nm fluorescence, primary screen (AID 1092); settings: small-molecule microarray, hLULL1 lysate binding, 635 nm fluorescence; higher = more signal;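 further: probe is lysate of COS7 cells overexpressing human LULL1; score merges per-feature 667 nm fluorescence with signal-to-noise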
Torsin-1A-interacting protein 2 (Homo sapiens), sequence (Q8NFQ8 whole entry, looked up): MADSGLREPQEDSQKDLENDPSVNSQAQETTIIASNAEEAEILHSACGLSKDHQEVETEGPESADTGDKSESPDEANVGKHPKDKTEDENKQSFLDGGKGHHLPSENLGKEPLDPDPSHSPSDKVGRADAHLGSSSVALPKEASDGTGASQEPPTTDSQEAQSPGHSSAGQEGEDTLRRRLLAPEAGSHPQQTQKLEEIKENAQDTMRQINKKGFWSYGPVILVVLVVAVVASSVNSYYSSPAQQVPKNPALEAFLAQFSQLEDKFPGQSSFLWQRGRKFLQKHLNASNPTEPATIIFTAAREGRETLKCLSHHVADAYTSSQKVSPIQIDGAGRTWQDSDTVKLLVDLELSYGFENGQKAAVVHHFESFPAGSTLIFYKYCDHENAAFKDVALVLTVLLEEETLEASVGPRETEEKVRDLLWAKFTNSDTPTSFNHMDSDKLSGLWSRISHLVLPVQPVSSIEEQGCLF

[6] = optical density change of DRC41 E. coli – strain DRC41, OD650, 24 h, E. coli filamentation project, primary screen (AID 1093);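 further: MC1000 strain lacking acrAB efflux and sulA so SOS filamentation is blocked; test concentration not given here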; settings: E. coli DRC41 growth, higher = more signal, called active from +8 up or from −8 down
[7] = probe aLefty2 binding to arrayed compounds – biochemical, biotinylated probe, 635/667 nm fluorescence, primary screen (AID 1094); settings: small-molecule microarray, higher = more signal;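 further: score merges spot fluorescence near 667 nm with spot signal-to-noise ratio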
[8] = system: Noggin (protein binding on small-molecule microarray); experiment: small molecules binding Noggin protein – biochemical, 635/667 nm fluorescence, primary screen (AID 1095); settings: 635 nm fluorescence, higher = more signal;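 further: score merges 667 nm feature fluorescence with signal to noise over triplicate slides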
[9] = molecular target: Neurogenic locus notch homolog protein 3 (Homo sapiens) (UniProt Q9UM47); experiment: small molecules binding NOTCH3 protein – biochemical, 635/667 nm fluorescence, primary screen (AID 1096); settings: small-molecule microarray, 635 nm fluorescence, higher = more signal
Neurogenic locus notch homolog protein 3 (Homo sapiens), sequence (Q9UM47 whole entry, looked up): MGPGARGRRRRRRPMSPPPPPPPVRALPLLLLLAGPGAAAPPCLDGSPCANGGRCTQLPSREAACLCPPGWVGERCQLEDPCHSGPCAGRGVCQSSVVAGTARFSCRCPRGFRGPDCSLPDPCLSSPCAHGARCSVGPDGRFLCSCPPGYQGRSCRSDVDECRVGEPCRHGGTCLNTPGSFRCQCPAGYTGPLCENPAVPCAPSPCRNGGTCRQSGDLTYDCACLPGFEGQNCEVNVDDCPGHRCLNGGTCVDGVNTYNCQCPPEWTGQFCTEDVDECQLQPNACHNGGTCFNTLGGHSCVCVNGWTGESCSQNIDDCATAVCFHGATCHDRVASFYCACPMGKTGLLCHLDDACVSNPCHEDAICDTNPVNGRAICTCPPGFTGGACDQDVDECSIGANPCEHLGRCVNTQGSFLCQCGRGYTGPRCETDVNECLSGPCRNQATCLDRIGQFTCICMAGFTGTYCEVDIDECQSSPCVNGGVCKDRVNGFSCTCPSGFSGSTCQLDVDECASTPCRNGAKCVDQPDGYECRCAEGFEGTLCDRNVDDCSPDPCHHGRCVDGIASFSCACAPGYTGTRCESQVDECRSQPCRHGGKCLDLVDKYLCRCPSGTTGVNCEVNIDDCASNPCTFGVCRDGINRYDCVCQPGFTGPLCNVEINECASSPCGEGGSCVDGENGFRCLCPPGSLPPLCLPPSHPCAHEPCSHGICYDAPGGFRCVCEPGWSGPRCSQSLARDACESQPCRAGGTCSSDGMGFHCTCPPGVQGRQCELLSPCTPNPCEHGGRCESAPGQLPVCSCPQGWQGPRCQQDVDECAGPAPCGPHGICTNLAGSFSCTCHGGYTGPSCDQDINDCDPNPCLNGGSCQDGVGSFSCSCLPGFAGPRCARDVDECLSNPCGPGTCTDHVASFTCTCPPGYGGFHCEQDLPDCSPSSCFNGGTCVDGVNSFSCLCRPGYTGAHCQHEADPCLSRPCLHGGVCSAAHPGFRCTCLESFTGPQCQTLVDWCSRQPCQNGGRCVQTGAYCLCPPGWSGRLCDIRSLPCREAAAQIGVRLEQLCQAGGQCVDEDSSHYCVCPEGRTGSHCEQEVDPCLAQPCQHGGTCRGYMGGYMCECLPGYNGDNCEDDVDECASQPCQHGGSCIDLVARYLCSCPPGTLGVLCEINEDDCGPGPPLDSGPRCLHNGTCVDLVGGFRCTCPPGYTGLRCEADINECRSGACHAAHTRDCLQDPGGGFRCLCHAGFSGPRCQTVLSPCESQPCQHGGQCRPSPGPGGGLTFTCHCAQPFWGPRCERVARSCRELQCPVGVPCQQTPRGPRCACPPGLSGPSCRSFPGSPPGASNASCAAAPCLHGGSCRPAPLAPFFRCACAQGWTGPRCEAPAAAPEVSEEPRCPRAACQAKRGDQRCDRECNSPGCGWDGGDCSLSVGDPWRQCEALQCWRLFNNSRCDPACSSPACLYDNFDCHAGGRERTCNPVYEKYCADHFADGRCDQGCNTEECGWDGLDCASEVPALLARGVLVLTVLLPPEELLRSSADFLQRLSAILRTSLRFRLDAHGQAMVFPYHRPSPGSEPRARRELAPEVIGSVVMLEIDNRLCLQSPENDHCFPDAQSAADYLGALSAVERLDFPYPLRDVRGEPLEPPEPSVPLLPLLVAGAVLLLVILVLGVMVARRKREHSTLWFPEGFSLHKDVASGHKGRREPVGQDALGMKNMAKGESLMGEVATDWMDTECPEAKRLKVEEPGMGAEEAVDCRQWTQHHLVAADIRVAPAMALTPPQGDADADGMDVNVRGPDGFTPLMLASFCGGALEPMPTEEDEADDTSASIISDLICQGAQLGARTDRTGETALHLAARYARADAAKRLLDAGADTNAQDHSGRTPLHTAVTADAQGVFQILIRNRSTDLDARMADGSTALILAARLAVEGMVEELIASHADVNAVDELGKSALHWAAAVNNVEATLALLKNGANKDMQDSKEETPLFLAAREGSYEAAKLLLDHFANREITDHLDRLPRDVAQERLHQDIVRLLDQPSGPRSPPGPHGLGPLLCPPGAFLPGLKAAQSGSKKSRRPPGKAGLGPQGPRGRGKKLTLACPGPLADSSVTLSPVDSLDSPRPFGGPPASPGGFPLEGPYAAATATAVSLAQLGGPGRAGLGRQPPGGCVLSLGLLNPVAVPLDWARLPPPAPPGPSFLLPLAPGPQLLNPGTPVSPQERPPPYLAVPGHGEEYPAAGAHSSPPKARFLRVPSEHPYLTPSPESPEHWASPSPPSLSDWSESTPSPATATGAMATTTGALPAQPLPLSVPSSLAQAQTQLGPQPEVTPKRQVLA

[10] = probe aEGFR binding to arrayed compounds – biochemical, biotinylated probe, 635/667 nm fluorescence, primary screen (AID 1097); settings: small-molecule microarray, higher = more signal;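 further: probe is a biotinylated anti-EGFR antibody binding compounds printed on slides; score combines fluorescence near 667 nm and signal to noise of each spot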

SMILES	composite z-score [1]	z-score [2]	z-score [3]	z-score [4]	composite z-score [5]	z-score [6]	composite z-score [7]	composite z-score [8]	composite z-score [9]	composite z-score [10]
COc1cc(CO)cc(I)c1O[C@H]1C=C(C(=O)NCCO)C[C@@H](N(CCN2CCOCC2)C(=O)C2CCCO2)[C@@H]1O (stereo not given in full)	-0.15	0.383 (inactive)	-0.455 (inactive)	0.0665 (inactive)	0.206	2.54 (inactive)	-0.172	0.34	-0.204	-0.0106
O=C1C2C=CC(C(O)C3CC=CCC3)N(Nc3ccc([N+](=O)[O-])cc3)C2C(=O)N1c1ccccc1 (stereo not given)	1.41	-1.09 (inactive)	0.531 (inactive)	2.22 (inactive)	3.22	0.0043 (inactive)	0.486	0.7	1.06	0.298
CC(=O)NCCCC[C@@H]1NC(=O)[C@H]2C[C@@H](C(=O)O)[C@@H](c3cccc(OCCO)c3)N2C1=O	1.54	0.341 (inactive)	-0.198 (inactive)	-0.453 (inactive)	2.49	-0.147 (inactive)	0.122	1.58	1.11	0.189
COc1cccc(C)c1NC(=O)O[C@H]1[C@H](OC(=O)Nc2ccccc2)[C@@H](OC(=O)Nc2ccccc2)[C@@H](OC)O[C@@H]1CO	1.56	1.52 (inactive)	0.176 (inactive)	4.1 (inactive)	3.36	-0.93 (inactive)	0.0321	0.902	1.12	0.0182
COc1cccc(C)c1NC(=O)O[C@H]1[C@H](OC(=O)Nc2ccccc2-c2ccccc2)[C@@H](OC(=O)Nc2ccccc2-c2ccccc2)[C@@H](OC)O[C@@H]1CO	1.53	3.84 (inactive)	2.59 (inactive)	3.5 (inactive)	3.54	-0.692 (inactive)	0.0426	1.36	0.542	0.0059
C=CC[C@@]1(C(=O)NCCCOC)N=C(c2ccc(OCCCO)cc2)O[C@@H]1c1ccccc1CN=[N+]=[N-]	1.55	-0.759 (inactive)	-0.0094 (inactive)	-0.966 (inactive)	2.35	1.1 (inactive)	0.258	1.01	1.12	0.0914
